Inconclusive results are not listed. Calls of active or inactive are those of the source. Calls follow the shape of the dose curve; as a rule, active = well fitted curve in the direction sought with a large enough effect; inconclusive = small, poorly fitted or top-dose-only effect, or effect the other way, or another doubt; inactive = no such curve, though single readings can be large or run the other way.
target: Pyruvate kinase PKLR (Homo sapiens) (UniProt P30613); experiment: Secondary LDH Assay for Activators of Human Reticulocyte Pyruvate Kinase: for Probe SAR; details: purified hPK-R, LDH-coupled NADH fluorescence kinetic; series mostly up to 58.4 µM
Text: NIH Chemical Genomics Center [NCGC] Wael M. Rabeh, Lyudmila Nedyalkova and Hee-Wan Park [Structural Genomics Consortium, 100 College St. Toronto, Ontario, Canada] NCGC Assay Overview: Human pyruvate kinase reticulocyte (hPK-R) enzyme was supplied as a highly purified (>95% pure) preparation from Structural Genomics Consortium in Toronto (Ontario, Canada) and a secondary assay was used to evaluate compounds. This assay couples the formation of pyruvate from hPK-R using lactate dehydrogenase (LDH) and NADH. The depletion of NADH is followed in a fluorescent-based kinetic assay that follows the formation of pyruvate to lactate, as catalyzed LDH. Pyruvate kinase substrates, PEP and ADP, were present in the assay at 0.1 mM and 4 mM respectively. In this kinetic assay initial rates were determined by following the fluorescence of NADH depletion.
NCGC Assay Protocol Summary: Three uL of substrate mix (final concentration, 50 mM Tris-Cl pH 8.0, 200 mM KCl, 15 mM MgCl2, 0.1 mM PEP, 4.0 mM ADP, and 0.2 mM NADH) was dispensed into black-solid 1536 well plates. 23 nL of compounds were delivered by a pin tool and 1 uL of enzyme mix (final concentrations, 10 nM hPK-R and 1 uM of LDH) was added. Plates were immediately placed in ViewLux (Perkin Elmer) and NADH fluorescence was determined at 30 second exposure intervals for between 3 and 6 minutes. Data were normalized to the uninhibited and EC100 activation using known activators such as fructose-bis-phosphate.

Sequence of Pyruvate kinase PKLR (Homo sapiens) (P30613 whole entry, looked up): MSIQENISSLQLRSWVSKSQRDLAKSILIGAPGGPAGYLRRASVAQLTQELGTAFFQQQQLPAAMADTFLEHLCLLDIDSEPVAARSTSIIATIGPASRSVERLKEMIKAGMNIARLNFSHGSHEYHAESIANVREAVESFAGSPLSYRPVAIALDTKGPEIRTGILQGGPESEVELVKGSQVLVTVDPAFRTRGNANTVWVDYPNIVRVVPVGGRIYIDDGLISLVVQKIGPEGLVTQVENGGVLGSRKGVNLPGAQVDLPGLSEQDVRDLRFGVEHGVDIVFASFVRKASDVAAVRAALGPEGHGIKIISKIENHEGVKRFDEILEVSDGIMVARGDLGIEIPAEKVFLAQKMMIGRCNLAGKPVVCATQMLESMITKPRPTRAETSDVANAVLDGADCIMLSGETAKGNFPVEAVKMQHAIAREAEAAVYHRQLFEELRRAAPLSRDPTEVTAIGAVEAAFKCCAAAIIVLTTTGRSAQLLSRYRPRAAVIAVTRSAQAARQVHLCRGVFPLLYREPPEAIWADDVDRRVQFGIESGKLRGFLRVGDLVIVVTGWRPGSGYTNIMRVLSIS

Potency, inactive:
CN(C)c1cccc(S(=O)(=O)N2CCN(S(=O)(=O)c3ccc4c(c3)OCCO4)CC2)c1
Cc1ccc(NS(=O)(=O)c2ccc3c(c2)CCC(=O)N3)cc1C
Cc1ccc(NS(=O)(=O)c2ccc3c(c2)CCN(C(=O)C(F)(F)F)C3)cc1C
Cc1ccc(NS(=O)(=O)c2cccc(F)c2)cc1C
O=C1c2ccccc2C(=O)N1c1cccc2ncccc12
Cc1ccc(NS(=O)(=O)c2ccc(N3CCCC3=O)cc2)cc1C
O=C1CCc2cc(S(=O)(=O)Nc3cccc4ccccc34)ccc2N1
O=C1c2ccccc2C(=O)N1c1ccc2ccccc2n1
Cc1cccc(NS(=O)(=O)c2ccc3c(c2)CCC(=O)N3)c1
Cc1ccc(NS(=O)(=O)c2cccc(Cl)c2)cc1C
Cc1ccc(NS(=O)(=O)c2ccc3c(c2)C(Cl)(Cl)C(=O)N3)cc1C
Cc1ccc(NS(=O)(=O)c2cc3c(cc2Cl)NC(=O)CO3)cc1C
O=C1c2ccccc2C(=O)N1c1ncccc1O
Cc1ccc(NS(=O)(=O)c2cc3c(cc2N(C)C)NC(=O)CC3)cc1C
Cc1ccc(NS(=O)(=O)c2ccc3c(c2)CCCC(=O)N3)cc1C
Cc1ccc(NS(=O)(=O)c2cc3c(cc2N(C)C)CCC(=O)N3)cc1C
O=C1c2ccccc2C(=O)N1c1cccc2cccnc12
Cc1cc(N2C(=O)c3ccccc3C2=O)n[nH]1
Cc1ccc(NS(=O)(=O)c2cc3c(cc2-c2cn[nH]c2)NC(=O)CO3)cc1C
O=C1CCc2cc(S(=O)(=O)NCc3ccccc3)ccc2N1
O=C1c2ccccc2C(=O)N1Cc1cccnc1
O=C1CCc2cc(S(=O)(=O)Nc3ccc4c(c3)OCCO4)ccc2N1
COc1ccccc1NS(=O)(=O)c1ccc2c(c1)CCC(=O)N2
Cc1ccc2nc(-c3ccc(C)o3)c(Nc3ccc4c(c3)OCO4)n2c1
O=C1c2ccccc2C(=O)N1Cc1ccccn1
O=C1c2ccccc2C(=O)N1c1nccs1
Cc1ccccc1Nc1c(-c2ccc(Cl)s2)nc2ccccn12
Cc1ccc(NS(=O)(=O)c2cc3c(cc2N2CCCCC2)NC(=O)CC3)cc1C
O=C1c2ccccc2C(=O)N1c1cccc(O)c1
Cc1ccc(NS(=O)(=O)c2cc3c(cc2Cl)CCC(=O)N3)cc1C
O=C1c2ccccc2C(=O)N1Cc1ccncc1
Cc1ccc2nc(-c3cccs3)c(Nc3ccccc3)n2c1
Cc1ccc(NS(=O)(=O)c2ccc3c(c2)CCC(C)(C)O3)cc1C
Cc1ccc2nc(-c3ccc(C)o3)c(NC3CCCC3)n2c1
COc1cccc(NS(=O)(=O)c2ccc3c(c2)CCC(=O)N3)c1
Cc1ccc(NS(=O)(=O)c2ccc3c(c2)N(C)C(=O)CO3)cc1C
COc1ccc(OC2=NS(=O)(=O)c3ccccc32)cc1
Cc1ccc(NS(=O)(=O)c2ccc(-c3ccccc3)cc2)cc1C
O=C1CCc2cc(S(=O)(=O)Nc3cccnc3)ccc2N1
O=C1CCc2cc(S(=O)(=O)Nc3cccc(-c4ccccc4)c3)ccc2N1
